The source of these data is PubChem BioAssay.

This assay in a line: small-molecule binders of probe aInhba, primary screen, biochemical, small-molecule microarray, 635/667 nm fluorescence (AID 1148).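 Also: score merges 667nm spot fluorescence with signal-to-noise for antibody binding to printed compounds.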 The note with it: higher = more signal.
Compound `CC(C)[C@@H](OCc1ccccc1)[C@H](C)C=NOC[C@@H](O)COCc1ccco1` registered a composite z-score of -0.32.
Under `CC(C)(C)N1C(=O)[C@H]2[C@H]3[C@H](O)C=CC(=O)[C@@H]3CC[C@H]2C1=O` stands -0.128; under `CCOC(=O)[C@H](CC(C)C)NC(=O)CCC1CC(OC(=O)NCc2cccc3ccccc23)CC2(CCCC(COC(=O)NCCOC)O2)O1` (stereo not given in full), 0.119.
Under `Cc1ccc(S(=O)(=O)n2c3ccccc3c3nnc(C(=O)c4ccccc4)nc32)cc1` stands 0.0998; under `CCN1C(=O)[C@H]2[C@H]3[C@H](O)[C@H](O)CC(=NOC[C@H]4O[C@H](c5ccccc5)C=C[C@@H]4Oc4ccc(OC)cc4)[C@@H]3CC[C@H]2C1=O`, 0.0497.
`Cc1cc2c(c(=O)o1)[C@@H](O)[C@H]1O[C@H]1C2=O` had a composite z-score of 0.0073.
Under `C#CCCCON=C1C[C@@H](O)[C@@H](O)[C@@H]2[C@@H]3C(=O)N(c4cccc(Oc5ccccc5)c4)C(=O)[C@@H]3CC[C@H]12` stands -0.191; under `CC(CCN1CCc2nc(-c3ccccc3)c(-c3ccccc3)cc2C1)=NOC[C@@H](O)[C@H]1O[C@@H]2OC(C)(C)O[C@@H]2[C@H]1O`, -0.0589; under `CC(CCN1CCc2nc(-c3ccccc3)c(-c3ccccc3)cc2C1)=NOC[C@@H](O)COCc1ccco1`, -0.0589.
With `CSCC[C@@H]1NC(=O)CC=C[C@@H](C)COC(=O)[C@@H](C)COC1=O` the figure was -0.0736; with `CC(=O)Nc1ccc([C@@H]2N[C@H](C(=O)O)CC[C@H]2C)cc1`, -0.101; with `C#CCCCON=C1[C@H]2CCn3c(=O)n(-c4ccccc4)c(=O)n3[C@H]2[C@H](O)[C@@H]2O[C@H]12`, -0.23.
With `COC(=O)[C@@H]1CC[C@H](C)[C@@H](c2ccc(C)cc2)N1C(=O)c1ccc(C=NOC[C@@H](C)[C@H](OCc2ccccc2)C(C)C)cc1` the figure was -0.018; with `CCOC(=O)[C@H](Cc1ccccc1)NC(=O)CCC1CC(OC(=O)NCc2cccc3ccccc23)CC2(CCCC(COC(=O)NCCC(C)C)O2)O1` (stereo not given in full), -0.231; with `C=CC[C@@H]1C=C[C@H](ON=C2[C@H]3CCn4c(=O)n(-c5ccccc5)c(=O)n4[C@H]3[C@H](O)[C@@H]3O[C@H]23)[C@@H](CO)O1`, -0.0736.
With `CCOC(=O)[C@H](CC(C)C)NC(=O)CCC1CC(OC(=O)NCc2cccc3ccccc23)CC2(CCCC(COC(=O)NCCOc3ccccc3)O2)O1` (stereo not given in full), the composite z-score turned out to be 0.0248.
With `C[C@@H](c1ccccc1)N1C(=O)[C@H]2[C@H]3[C@H](O)[C@H](O)CC(=NOCc4ccccc4)[C@H]3CC[C@H]2C1=O` the figure was -0.183.
With `CCCNC(=O)OC[C@H]1O[C@H](CCON=C(C)CCN2CCc3nc(CC)c(CC)cc3C2)C=C[C@@H]1Oc1ccc(OC)cc1` the figure was -0.0405; with `CCCNC(=O)OC[C@H]1O[C@H](CCON=C(C)C)C=C[C@@H]1Oc1ccc(OC)cc1`, -0.0791.
Under `CC(=O)O[C@H]1C2=CO[C@H](C)[C@H]3[C@H]4C5=C([C@H](O)[C@H]6O[C@H]6C5=O)[C@H](OC4C)[C@@]23C(=O)[C@@H]2O[C@@H]21` (stereo not given in full) stands -0.292; under `C=CC[C@@H]1C=C[C@H](ON=C[C@@H](C)[C@H](OCc2ccccc2)C(C)C)[C@@H](CO)O1`, -0.238.
As to `COC(=O)CC=C[C@@H](C)[C@@H](C=NOC(C)CN1CCCc2nc(C)c(C)cc21)OC` (stereo not given in full), the composite z-score stood at 0.098.
With `CC(CCN1CCCCc2nc(C)c(C)cc21)=NOC[C@@H](C)[C@H](OCc1ccccc1)C(C)C` the figure was -0.37; with `CON=C(C)CCC(=O)OC[C@H]1O[C@H](c2ccccc2)C=C[C@@H]1Oc1ccc(OC)cc1`, -0.0963; with `CON=CC[C@@H]1C=C[C@H](OC(C)=O)[C@@H](COC(C)=O)O1`, 0.102.
Under `Cn1c(=O)n2n(c1=O)[C@H]1[C@H](O)[C@@H]3O[C@@H]3C(=O)[C@H]1CC2` stands -0.041.
Under `COc1ccc(COC(=O)NN=C2C[C@@H](O)[C@@H](O)[C@@H]3[C@@H]4C(=O)N(Cc5ccccc5)C(=O)[C@@H]4CC[C@H]23)cc1` stands -0.753; under `C#CCCCON=C1C[C@@H](O)[C@@H](O)[C@@H]2[C@@H]3C(=O)N(C(C)(C)C)C(=O)[C@@H]3CC[C@@H]12`, -0.0762; under `C[C@@H](c1ccccc1)N1C(=O)[C@H]2[C@H]3[C@H](O)[C@H](O)CC(=NO[C@@H]4O[C@H](CO)[C@@H](O)[C@H](O)[C@H]4O)[C@H]3CC[C@H]2C1=O`, -0.142.
For the compound `CCOC(=O)CCN1C(=O)[C@H]2[C@H]3[C@H](O)[C@H](O)CC(=NOCc4ccccc4)[C@H]3CC[C@H]2C1=O`, the composite z-score was 0.0805.
